The source of these data is PubChem BioAssay (Tox21).

The structures appear in SMILES notation. Inconclusive results are not listed. A number with no mark means an inactive call. The call rests on the fitted dose curve; in most records, active means well fitted cell-killing curve with a large enough effect in the repeat runs; inconclusive means weak or mixed curves, or effect the other way; inactive means flat fitted curve, though single readings scatter.
On the % scale 0 is the no-effect control and ±100 the full control effect.

A short description of the assay: qHTS RealTime-Glo MT Cell Viability Assay in HEK293 cells - 40 hour (AID 1224874). Further: nearly all actives have a fitted effect of over 50% in size. Conditions: RealTime-Glo luminescence; max response: active compounds read low. The text has this:
U.S. Tox21 Program National Center for Advancing Translational Sciences [NCATS] NIH Chemical Genomics Center [NCGC] U.S. Environmental Protection Agency [EPA] National Institutes of Environmental Health Sciences [NIEHS] National Toxicology Program [NTP] U.S. Food and Drug Administration [FDA] Tox21 Assay Overview: Measure of cell viability is critical in the cell-base assay. Analysis of cell viability is necessary for the characterization of cell responses to cytotoxic drugs and environmental stress. A RealTime-Glo MT Cell Viability Assay to monitor cell viability in real time of continues cell culture during 40 hours of compound treatment was used to screen Tox21 10K library compounds in Hek293 cells. The RealTime-Glo MT Cell Viability Assay is a nonlytic, homogeneous, bioluminescent method to measure cell viability in real time using a simple, plate-based method. The assay involves adding NanoLuc luciferase and a cell-permeant prosubstrate to cells in culture. Viable cells reduce the proprietary prosubstrate to generate a substrate for NanoLuc luciferase. This substrate diffuses from cells into the surrounding culture medium, where it is rapidly used by the NanoLuc Enzyme to produce a luminescent signal. The signal correlates with the number of viable cells, making the assay well suited for cytotoxicity studies.
Tox21 Assay Protocol Summary: The mixture of Hek293 cell suspension and reagents were dispensed at 600cells/6 ul/well in 1536-well tissue culture treated black solid bottom plates using a Multidrop dispenser. After the assay plates were incubated at a 37 C/5% CO2 incubator for 5 hours, 23 nL of compounds dissolved in DMSO, positive and negative controls was transferred to the assay plate by a pintool work station. The plates were incubated at 37 C for 40 hours. The luminescence intensity were measured at 0h, 8h, 16h, 24h, 32h and 40h time points using ViewLux plate reader during compound treatment.
For orientation: Quantitative high-throughput screening tests each substance at several concentrations.
For the compound `O=S1(=O)OCCO1`, the max response was 4.27%.
In the case of `N#CN=C1SCCN1Cc1ccc(Cl)nc1` it was -3.59%.
For the compound `CCNP(=S)(OC)O/C(C)=C/C(=O)OC(C)C` (stereo not given), the max response was -13.5%.
Turning to `C=C(C)[C@H]1CN[C@H](C(=O)O)[C@H]1CC(=O)O`, the max response was 0.763%.
In the case of `CCOC(=O)c1ncn2c1CN(C)C(=O)c1c(I)cccc1-2` it was 1.2%.
In the case of `CN1C(=O)COc2c(C(=O)NC3CN4CCC3CC4)cc(Cl)cc21` (stereo not given) it was 3.5%; in that of `CCCCCCC1CCOC1=O` (stereo not given), -0.816%; in that of `CC[C@H](N)c1ccccc1`, 5.02%.
In the case of `O=C(Cl)C(Cl)(Cl)Cl` it was 1.29%; in that of `CCOC(=O)COc1ccc(Cl)cc1Cl`, -3.04%; in that of `CC[C@@H](CO)NC(=O)[C@@H]1C=C2c3cccc4c3c(cn4C)C[C@H]2N(C)C1`, -3.36%.
As to `CCCCCCCC(=O)Cl`, the max response is 5.36%.
In the case of `Oc1ccc2c3c1O[C@H]1[C@@H](O)C=C[C@H]4[C@@H](C2)NCC[C@@]341` it was -1.32%; in that of `CCN[C@H](C)Cc1cccc(C(F)(F)F)c1`, -6.31%; in that of `COP(=O)(OC)O/C(C)=C/C(=O)N(C)C`, 13.5%.
`CNC(=O)Oc1ccccc1C(C)C`: the max response was 3.33%.
In the case of `CCC1(c2cccc(O)c2)CCCCN(C)C1` (stereo not given), the max response was 3.71%.
In the case of `CC1N=C(N)OC1c1ccccc1` (stereo not given) it was -2.35%; in that of `CCCOC(=O)Cc1ccc(OCC(=O)N(CC)CC)c(OC)c1`, -5.19%.
With `CC(C)(C)C(=O)C(Cl)Cl`, the max response is -2.49%.
In the case of `O=C(NC(O)C(Cl)(Cl)Cl)NC(O)C(Cl)(Cl)Cl` (stereo not given) it was 0.623%.
In the case of `O=C(O)C(Br)(Br)Br` it was -0.0563%; in that of `CCOC(=O)CC(SP(=S)(OC)OC)C(=O)OCC` (stereo not given), 11.4%.
In the case of `O=[N+]([O-])c1cccc(CCl)c1` it was 6.77%; in that of `CC(C)(N)Cc1ccc(Cl)cc1`, 6.61%; in that of `O=CCCl`, 6.03%.
`O=C(Cl)C(Cl)Cl`: the max response is 1.34%.
Turning to `CN1COCN(Cc2cnc(Cl)s2)/C1=N\[N+](=O)[O-]`, the max response is 7.06%.
In the case of `COc1ccc(C=O)cc1O` it was 0.952%.
In the case of `O=C(NC(=O)c1c(F)cccc1F)Nc1cc(Cl)c(F)c(Cl)c1F` it was -0.171%; in that of `Cc1ccc(Cl)c(O)c1`, 1.02%; in that of `CCN[C@@H](C)Cc1ccccc1`, -5.07%.
Regarding `[P]#[In]`, the max response was 0.3%.
In the case of `O=C(CCl)NCO` it was 1.67%; in that of `Clc1ccc(C(Cl)(Cl)Cl)cn1`, 1.5%.
In the case of `CCCCS(=O)(=O)Cl` it was 6.29%; in that of `C[N+]1(C)CCCCC1`, 19.2%.
Consider `CCN(CCO)CCn1c(Cc2ccccc2)nc2c1c(=O)n(C)c(=O)n2C`, for which the max response was -42.2%.
In the case of `CC(C)(O)C(Cl)(Cl)Cl` it was 4.01%; in that of `ClCC1CO1` (stereo not given), -2.45%.
